In all, about 4,500 sequences were measured (“median log2 fold change of GCK-ALFA target abundance (FLAG IP / Myc IP barcode read proportion)”: median about 0.078, lowest 2% from about -0.6 on). Shown is part of a subset that was picked to be rich in the lowest values.
B1: GBRAP_78_6635 (protein)
chain: EVEELIDKALEKVSEAAKAALKLPLDLRAEVLDELSDAAVELVEAEEGEDKEEELEEALEELEEALEIVEENDSPLTEEIKKLLEEAIELVKKAIEELKE
B2: GBRAP_52_6046 (protein)
chain: MEEEARKLAKELLELVLEGKEEEARKLAREIAETKNEEEILKIAEELAKLVLEGDKETAEAGIKAAEIMAEELEKAGRDEGLADLILATVYGAAYKRLQK
B3: GBRAP_160_4784 (protein)
chain: MERVEKVAKRFREAAKRALELSKGETAENRANIVDVELGSAILELEEEGLLNDEEEEVAAEVRDELVAEILANPNLTDEELKALLEKAVEELRKRLEELE
B4: GBRAP_160_4344 (protein)
chain: SEEKEKLLKFVDEEFEEAIELIKGESIEQRKVIISGTFGEILMELSESPIISDELEDEVREIEDELLEYLDKNPDLSEEEIKELIKEAREKVKEAIEKHT
B5: GBRAP_35_5576 (protein)
chain: EDKEMLLETVEDLAEATIEAIKEGDVDLAIALLKAFLRTAKLAVEELENDLEALEKIAELLKKVIEEIKKHLADNPEMQKLLKELEKLLKEVKEKAEKVK
B6: GBRAP_35_5577 (protein)
chain: EDEEMLLETVEDLAEATIEAIKEGNLDLAIALLKAFLRTAKIAIEDLKNNKEALEKIAELLEKVIEEIKKYLSDNPEVQELKKELEELLKEAKEKLKKVK
B7: GBRAP_52_5857 (protein)
chain: SSARMRALAEELLALRLAGKEEELEARVKELVATLSEEEILALLEELAALAKEADKEGAEAILDVAELLADEAEEAGFDEDELSYALAEVAAAAYKQLQK
B8: GBRAP_128_3469 (protein)
chain: MTEEAVERTRKILEEMKKASPEEARELFKELFEWLLTLPLEVVEAVVEEIEKHLPELSAEKLEILAEVADEAMPKATPEKAALLADLRSSALLEAEKLEE
B9: GBRAP_35_5506 (protein)
chain: DSMSTIADMLVATIDDTVLAIPDLDVETAVQISRQLIRSAREVAEDLKDDPEGLKRLRDSMERLRDALVKHYGDNPLAQEAIKEIDELIKELEERIKEAE
B10: GBRAP_128_3267 (protein)
chain: MNPEVVAYAEAFVEKLKAAGPEEAKKLADELMEKLKTMSLEEVEQFVEVLEKKLKELSVEKLEILADAARKHRDEFSPEKANLVAGLEVEALNEAVEKEE
B11: GBRAP_160_3969 (protein)
chain: SEEVEKLLKEIDEIFEEAKEMIVGESFENRLTIVRVAVGEVLLLLSENPLVSDEAEDKVDEIGDELIATIEANPDLTEEEIKELIDKAEEEIKKIIKEDA
B12: GBRAP_125_3096 (protein)
chain: HMEEILEALKLLAKALGFSEEEAEELARLAANSSVKQTLYALFAAEGYEELADLVEKLTEEQAKEVLLELAKWLKENPNASKEEVVKKAKELAKKALAKA
B13: GBRAP_160_4666 (protein)
chain: MEELEKLMKELEEIAKEAVEMTKGQSHEERVAIIRVMKGEIILELEESKIATDEVVDYADELGDELIAYVAANPDLTEEELQELLDKMLKEIEEKLKEEL
B14: GBRAP_128_3471 (protein)
chain: AVEEARKRTEEIMEKMKEANDEEFKKLAEELAEWLLTLPVEEVEAAVEVIKEHLPELSAEKLEILADVLDKAMPKATPEKAALFADVRSEALLLAEEKEE
B15: GBRAP_166_4959 (protein)
chain: SLEEVRARLEAALAAFEAEGASLSLEERRDRLVEIAELLGEAARAGLPREELLEAAVRLLLLARAAGLSPAFVEAALVNIAGLPVELVDEALARAEALAA
B16: GBRAP_26_5483 (protein)
chain: REREILDELEAKVKAILADEPAEVRAAVVAEAIDALIEFAEVVEANINDEEKIEKAKKEALEEMRKFLEDLGIPEDKREKVVKALAEALEKVEKAIKEEA
B17: GBRAP_160_4794 (protein)
chain: SERIEKVAEIFREEAERALEMARGETVEERVAIFDVELGSAIMEAIEEGLLNDEEEDIAIEVRDELVEEVRRNPELTEEELRELARRKIEELRERLEELE
B18: GBRAP_9_7151 (protein)
chain: MEELFKKVKEILEDAFEEVKEVVPEEVKPIVDEKREEVLKRLEELAKDPNVTKEELKEEAKELVDEFEEAIKEKVDEETAKMVEAIALTAKLEIEEVAEE
B19: GBRAP_160_4215 (protein)
chain: DEIVEKLVEIAREEFEEALELIEGESEEERRVILDVAVGNVILEASEIPGVTDEMEETVDRMSEELARELLEAAGESEEERRALIEERTEELRKELKKLA
B20: GBRAP_160_4217 (protein)
chain: MELVEKLVEIVREEFEEALELIEGESEEERRVILDVAVGNVILEAMEIPGVTDEMEEVVEEKSRELAEELLEARDKSEEERRKLIEERVEELREELEKLE
B21: GBRAP_160_4218 (protein)
chain: MELVKKLVEIVREEFEEALELIEGESPEERRVILDVAVGNVILESMEIEGVTDEMEETVEEMSEELAEELLEAADESPEERRELIEERVEELEKELKKLE
B22: GBRAP_160_4516 (protein)
chain: SPKLERIEKLVEEARERIIEVIDEGDVEAAITVAAVEFGEVIMEIAEDESMSDEAEDAAAEIRDKLVEELKKAKDASKEEKKKIVEEKSKELIEKLKKLS

biological target: GABARAP, O95166; experiment: median log2 fold change of GCK-ALFA target abundance (FLAG IP / Myc IP barcode read proportion) (log2 ratio); each designed protein is fused to an ALFA-tag nanobody in HEK293 cells to bring the named protein to FLAG-tagged glucokinase (GCK); Myc marks an untargeted standard; higher = target protein stabilised (more abundant); conditions: target protein: 3xFLAG-MCP-GCK-ALFA reporter; HEK293 landing pad (RPLP)
In short: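 Sequencing of reverse-transcribed, amplified circular RNA barcodes from anti-FLAG and anti-Myc immunoprecipitates provided the readout for an ALFA-nanobody-fused binder library recombined into HEK293 landing-pad cells. Those cells were induced with 2 μg mL^−1 doxycycline, transfected with a plasmid expressing a FLAG-tagged target and a Myc-tagged standard, and lysed after 48 h. Target abundance is the per-binder median log2 ratio of FLAG to Myc barcode read proportions. Only barcodes at a proportion of ≥10^−7 in both replicates and binders with ≥3 barcodes per replicate were kept, with a 10^−6 pseudocount added before the two replicates were pooled.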

GABARAP, O95166, sequence (O95166 whole entry, the tested form may be a part): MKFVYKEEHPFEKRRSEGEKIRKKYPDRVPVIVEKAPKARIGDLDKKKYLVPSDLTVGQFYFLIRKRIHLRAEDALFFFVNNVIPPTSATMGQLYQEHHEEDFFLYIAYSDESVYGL

Binder	median log2 fold change
B1	-1.21
B2	-0.00871
B3	0.242
B4	-0.232
B5	-1.27
B6	0.248
B7	-0.305
B8	0.314
B9	-0.631
B10	0.119
B11	-0.61
B12	0.229
B13	-1.11
B14	0.298
B15	0.117
B16	0.341
B17	0.169
B18	0.225
B19	-0.331
B20	-0.6
B21	-0.299
B22	0.404

Reference: the supplement of paper PMC12632987
